Records with an inconclusive call do not appear. Active and inactive are the calls of the source. Calls follow the shape of the dose curve; as a rule, active = well fitted inhibition curve with a large enough effect; inconclusive = small, poorly fitted or top-dose-only effect; inactive = flat fitted curve, though single readings scatter.
How the values were obtained:
[1] = test system: PC49; test: qHTS profiling for inhibitors of Plasmodium falciparum proliferation (AID 504749);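 also: 0% = DMSO vehicle and full inhibition = artemisinin control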; conditions: P. falciparum in erythrocytes, SYBR Green DNA, 72 h; series mostly up to 28.7 µM
In short: (§1)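 SYBR Green fluorescence of parasite DNA, read after lysis and overnight dark incubation, measured growth over 72 h in erythrocyte culture at 0.3% parasitemia and 2.5% hematocrit. Data normalised to DMSO and 0.29 uM artemisinin, with plate-drift correction.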

[2] = test system: SC27B; test: as above; conditions: P. falciparum in erythrocytes, SYBR Green DNA, 72 h; series mostly up to 28.7 µM
In short: as §1

[3] = test system: TAB109; test: as above; conditions: P. falciparum in erythrocytes, SYBR Green DNA, 72 h; series mostly up to 28.7 µM
In short: as §1

[4] = test system: TAB113; test: as above; conditions: P. falciparum in erythrocytes, SYBR Green DNA, 72 h; series mostly up to 28.7 µM
In short: as §1

[5] = test system: TAB165; test: as above; conditions: P. falciparum in erythrocytes, SYBR Green DNA, 72 h; series mostly up to 28.7 µM
In short: as §1

[6] = test system: W2; test: as above; conditions: P. falciparum in erythrocytes, SYBR Green DNA, 72 h; series mostly up to 28.7 µM
In short: as §1

[7] = test system: CRL-7250; test: Cytotoxic Profiling of Annotated Libraries Using Quantitative High-Throughput Screening (AID 1296008); conditions: Five cell lines viability, CellTiter-Glo ATP luminescence, 48-72 h; hits give low values; as to max response: % is scaled to controls: 0 for no effect and ±100 for the full control effect
In short: (§2)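 Cytotoxicity was measured as CellTiter-Glo ATP luminescence, read after 10 min at room temperature. Compound treatment of the cells lasted 48 or 72 hr at 37 degrees Celsius in a qHTS format.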

[8] = test system: HEK293; test: as above; conditions: Five cell lines viability, CellTiter-Glo ATP luminescence, 48-72 h; hits give low values
In short: as §2

[9] = test system: HaCat; test: as above; conditions: Five cell lines viability, CellTiter-Glo ATP luminescence, 48-72 h; hits give low values
In short: as §2

[10] = test system: KB-3-1; test: as above; conditions: Five cell lines viability, CellTiter-Glo ATP luminescence, 48-72 h, hits give low values
In short: as §2

[11] = test system: NIH3T3; test: as above; conditions: Five cell lines viability, CellTiter-Glo ATP luminescence, 48-72 h; hits give low values
In short: as §2

[12] = test system: HACAT; test: qHTS assay to identify novel small-molecules to repurpose for Merkel cell carcinoma treatment (AID 1296009); conditions: MCC and control cell lines, CellTiter-Glo viability, 72 h; at 44.8 µM (top of the series) unless noted
In short: (§3)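 Cell viability, measured as CellTiter-Glo luminescence, was normalized between DMSO and no-cell wells. The cells had been exposed to 8- or 11-point compound dilutions for 72 hr at 37 degree celsius.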

[13] = test system: MCC-13; test: as above; conditions: MCC and control cell lines, CellTiter-Glo viability, 72 h; series mostly up to 46 µM
In short: as §3

[14] = test system: MCC-26; test: as above; conditions: MCC and control cell lines, CellTiter-Glo viability, 72 h; series mostly up to 46 µM
In short: as §3

[15] = test system: MKL-1; test: as above; conditions: MCC and control cell lines, CellTiter-Glo viability, 72 h; series mostly up to 46 µM
In short: as §3

[16] = test system: MKL-2; test: as above; conditions: MCC and control cell lines, CellTiter-Glo viability, 72 h; series mostly up to 46 µM
In short: as §3

[17] = test system: UISO; test: as above; conditions: MCC and control cell lines, CellTiter-Glo viability, 72 h; series mostly up to 46 µM
In short: as §3

[18] = test system: WaGa; test: as above; conditions: MCC and control cell lines, CellTiter-Glo viability, 72 h; series mostly up to 46 µM
In short: as §3
Also: nearly all actives have a fitted effect of over 60% in size.

NS(=O)(=O)c1ccc(C(=O)O)cc1
inactive: Potency [1] | Potency [2] | Potency [3] | Potency [4] | Potency [5] | Potency [6] | max response [7] -10.9% | max response [8] -0.608% | outcome [9] | max response [10] 9.5% | max response [11] 1.17% | outcome [12] | outcome [13] | outcome [14] | outcome [15] | outcome [16] | outcome [17] | outcome [18]

O[C@@H]1CO[C@H]2[C@@H]1OC[C@@H]2O
inactive: Potency [1] | Potency [2] | Potency [3] | Potency [4] | Potency [5] | Potency [6] | outcome [7] | max response [8] -0.534% | outcome [9] | max response [10] 6.79% | max response [11] 4.37% | outcome [12] | outcome [13] | outcome [14] | outcome [15] | outcome [16] | outcome [17] | outcome [18]

CN1CCN(C(=O)C2CCCCC2)CC1
inactive: Potency [1] | Potency [2] | Potency [3] | Potency [4] | Potency [5] | Potency [6] | outcome [7] | max response [8] -2.32% | outcome [9] | max response [10] -4.36% | max response [11] -7.73% | outcome [12] | outcome [13] | outcome [14] | outcome [15] | outcome [16] | outcome [17] | outcome [18]

Cc1ccc(C(C)C)c(O)c1
inactive: Potency [1] | Potency [2] | Potency [3] | Potency [4] | Potency [5] | Potency [6] | outcome [7] | max response [8] 3.73% | outcome [9] | max response [10] 18.3% | max response [11] 0.329% | outcome [12] | outcome [13] | outcome [14] | outcome [15] | outcome [16] | outcome [17] | outcome [18]

O=C(Cn1ccnc1[N+](=O)[O-])NCc1ccccc1
inactive: Potency [1] | Potency [2] | Potency [3] | Potency [4] | Potency [5] | Potency [6] | max response [7] 0.299% | max response [8] -3.43% | outcome [9] | max response [10] 0.421% | max response [11] 3.14% | outcome [12] | outcome [13] | outcome [14] | outcome [15] | outcome [16] | outcome [17] | outcome [18]

CCOC(=O)c1cccnc1
inactive: Potency [1] | Potency [2] | Potency [3] | Potency [4] | Potency [5] | Potency [6] | max response [7] -2.26% | max response [8] -0.734% | outcome [9] | max response [10] 2.38% | max response [11] 2.73% | outcome [12] | outcome [13] | outcome [14] | outcome [15] | outcome [16] | outcome [17] | outcome [18]

CCOc1cc(NC(C)=O)ccc1C(=O)OC
inactive: Potency [1] | Potency [2] | Potency [3] | Potency [4] | Potency [5] | Potency [6] | max response [7] 3.11% | max response [8] 0.16% | outcome [9] | max response [10] 19.6% | max response [11] 0.0399% | outcome [12] | outcome [13] | outcome [14] | outcome [15] | outcome [16] | outcome [17] | outcome [18]

CC[N+](CC)(CC(=O)Nc1c(C)cccc1C)Cc1ccccc1
inactive: Potency [1] | Potency [2] | Potency [3] | Potency [4] | Potency [5] | max response [7] -0.938% | max response [8] 3.4% | outcome [9] | max response [10] -3.17% | max response [11] 1.97% | outcome [12] | outcome [13] | outcome [14] | outcome [15] | outcome [16] | outcome [17] | outcome [18]

COc1ccccc1OC(=O)Oc1ccccc1OC
inactive: Potency [1] | Potency [2] | Potency [3] | Potency [4] | Potency [5] | Potency [6] | outcome [7] | max response [8] -4.48% | outcome [9] | max response [10] -6.45% | max response [11] 0.277% | outcome [12] | outcome [13] | outcome [14] | outcome [15] | outcome [16] | outcome [17] | outcome [18]

CCc1nnc(NS(=O)(=O)c2ccc(N)cc2)s1
inactive: Potency [1] | Potency [2] | Potency [3] | Potency [4] | Potency [5] | Potency [6] | max response [7] 4.08% | max response [8] -0.578% | outcome [9] | max response [10] 7.07% | max response [11] 3.74% | outcome [12] | outcome [13] | outcome [14] | outcome [15] | outcome [16] | outcome [17] | outcome [18]

CC1CCc2cc(F)cc3c(=O)c(C(=O)O)cn1c23 (configuration not stated)
inactive: Potency [1] | Potency [2] | Potency [3] | Potency [4] | Potency [5] | Potency [6] | outcome [7] | max response [8] -3.78% | outcome [9] | max response [10] -6.7% | max response [11] -1.98% | outcome [12] | outcome [13] | outcome [14] | outcome [15] | outcome [16] | outcome [17] | outcome [18]

CC(=O)Oc1cccc(C)c1
inactive: Potency [1] | Potency [2] | Potency [3] | Potency [4] | Potency [5] | Potency [6] | max response [7] 2.1% | max response [8] -2.07% | outcome [9] | max response [10] -6.53% | max response [11] -2.31% | outcome [12] | outcome [13] | outcome [14] | outcome [15] | outcome [16] | outcome [17] | outcome [18]

OCC(O)CS (configuration not stated)
inactive: Potency [1] | Potency [2] | Potency [3] | Potency [4] | Potency [5] | max response [7] -11.9% | max response [8] 3.48% | outcome [9] | max response [10] 1.95% | max response [11] 0.523% | outcome [12] | outcome [13] | outcome [14] | outcome [15] | outcome [16] | outcome [17] | outcome [18]
